Source: PubChem (several laboratories)
Shown are actives, neighbours in structure and some others; about 2.1% of the full set was active somewhere.
NFkB transloc inh: inhibitors of IL-1B driven NFkB p65 nuclear import, primary screen, imaging, HUVEC, IL-1B stimulus, high-content imaging; inhibition, % at 2 µM; HUVEC IL-1B NFkB p65 nuclear translocation imaging; AID 796, 2007; 94,000 compounds, 0.43% hits;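 active means inhibition above about 30% together with a positive call from visual inspection of the well image, limit read from the data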;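 further: nuclear over cytoplasmic p65 intensity ratio measured by imaging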
NFkB transloc pot: enhancers of NFkB p65 translocation in HUVEC – imaging, IL-1B stimulus, high-content imaging, primary screen | HUVEC IL-1B NFkB p65 nuclear translocation imaging | activation, % at 2 µM | 94,000 compounds, 0.3% hits;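 active means activation above 40%, about the mean plus 3 SD, also judged a hit on visual image review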;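 further: percent activation is computed from the nuclear over cytoplasmic p65 intensity ratio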
Measles CPE: compounds protecting cells from measles virus cytopathic effect, primary screen, measles RdRp inhibitor project, single point, MLSMR library, absorbance; Measles virus-infected cells, CPE protection; protection (pct of control), % at 4 µM; 140,000 compounds, 1.5% hits; in the data active means protection mostly above about 24%, no sharp cut-off; inactive means mostly below about 26%
IL1B cytotox: cytotoxicity in IL-1B stimulated HUVEC, primary screen, cytotoxicity control for IL-1B NFkB translocation project, imaging, Hoechst nuclear count, IL-1B stimulus. HUVEC cell count loss. cell count reduction, % at 2 µM. 94,000 compounds, 0.41% hits. AID 845, 2007;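 active means cell count reduction more than 3 SD above the screen-wide mean, cut at about 70% in these data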
Numbers stand for hits; i = inactive; nt = not tested or not shown.

SMILES | NFkB transloc inh | NFkB transloc pot | Measles CPE | IL1B cytotox
O=C(COC(=O)c1ccccc1)NCc1ccco1 | i | i | 26 | i
COc1cc(OC)cc(C(=O)N(Cc2cc3cc(C)ccc3[nH]c2=O)C(C)C)c1 | i | i | 44 | i
O=C(O)CSc1nc(C(F)(F)F)cc(=O)n1-c1ccccc1 | i | i | 49 | i
CCC(=O)N1CCN(c2cc(C)ccc2C)CC1 | i | i | i | i
Cc1ccccc1C(=O)O/N=C1\CCS(=O)(=O)c2sccc21 | i | i | i | i
CCCCCCNC(=O)c1c(O)c2ccccc2[nH]c1=O | i | i | i | i
COc1ccccc1CNC(=O)CCCc1ccccc1 | nt | nt | i | nt
CC(C)CCN1CC(C(=O)N2CCN(c3ccc(F)cc3)CC2)CC1=O (stereo not given) | i | i | i | 76
COc1ccc(C(C)(C)C)cc1NC(=O)C1CC=CCC1C(=O)O (stereo not given) | i | i | i | i
O=C(Nc1ccc(N2CCCCC2)c(Cl)c1)c1cccnc1 | i | i | 61 | i
COc1ccc2c(C(=O)CN3CCN(CCO)CC3)c[nH]c2c1 | i | i | nt | i
COc1ccc(N2CCN(C(=O)CN3CCN(C(c4ccccc4)c4ccccc4)CC3)CC2)cc1 | nt | nt | i | nt
Cc1ccc(OC(C)c2nnc(N)s2)cc1Cl (stereo not given) | 97 | i | i | 92
Cc1cc(/C=C2/NC(=O)N(Cc3ccccc3F)C2=O)c(C)n1C(C)C | nt | nt | i | nt
O=C(CSc1nnc(-c2cccs2)n1-c1ccccc1)N1CCOCC1 | i | i | 38 | i
CC1CN(c2ccc(Oc3ccccc3)cc2)c2nc3c(c(=O)[nH]c(=O)n3C)n2C1 (stereo not given) | i | i | i | i
COc1ccc(NC(=O)CSc2nnc(C3CCCCC3)n2-c2ccccc2)cc1 | 81 | i | i | i
O=C1NC(c2ccccc2)C(C(=O)c2cccs2)C(O)(C(F)(F)F)N1 (stereo not given) | i | i | i | i
Cc1[nH]nc2c1C1(CCC(c3ccccc3)CC1)C(C#N)=C(N)O2 (stereo not given) | i | i | i | 86
Cc1nc(NCc2ccco2)c2c3c(sc2n1)CCC3 | i | i | i | i
O=C(COC(=O)c1cc(-c2cccs2)nc2ccccc12)NCc1ccco1 | i | i | i | i
CCOC(=O)c1c(NC(=O)C2COc3ccccc3O2)sc2c1CC(C)(C)NC2(C)C (stereo not given) | nt | nt | 47 | nt
COc1ccc(N=Cc2c(O)[nH]c3ccccc23)cc1 | i | i | 46 | i
CC(=O)CSc1nc(C(F)(F)F)cc(=O)n1-c1ccccc1 | nt | nt | i | nt
COc1ccc(/C=N/NC(=O)Nc2cccc3nsnc23)cc1 | nt | nt | i | nt
SMILES | NFkB transloc inh | NFkB transloc pot | Measles CPE | IL1B cytotox
Cc1ccc(CNC(=O)c2cn(C3CCCC3)c(=O)c3c2c2ccccc2n3C)o1 | i | i | i | i
CCOc1cc(C(=O)OCC(=O)Nc2c(C)cccc2C)ccc1OCC(=O)N1CCOCC1 | nt | nt | 33 | nt
O=c1c(-c2ccnn2-c2ccc(F)cc2)cnc2n1CCS2 | i | i | i | i
COc1ccc(Nc2nnc(SCC(=O)/C=C3/N(C)c4ccccc4C3(C)C)s2)cc1 | nt | nt | i | nt
Cc1ccc(C(=O)Nc2cccc(C(=O)N3CCOCC3)c2)cc1 | i | i | i | i
CCCCCc1cc(O)c2c(C)cc(=O)oc2c1 | i | i | 63 | i
COc1ccc(-c2cc(-c3ccccc3)c(C#N)c(S(C)(=O)=O)n2)cc1 | i | i | i | i
O=C(Cc1cccs1)Nc1nnc(SCc2ccc(C(F)(F)F)cc2)s1 | nt | nt | i | nt
Cc1ccc(C2Oc3ccccc3C3=C2C(c2cccs2)n2ncnc2N3)cc1 (stereo not given) | i | i | i | 88
COc1cccc(NC(=O)CCc2nc(-c3ccccc3F)no2)c1 | i | i | i | 82
COc1ccc(NC(=O)CSc2nnc(C3CC3)n2N)cc1 | i | i | i | i
CCN(CCO)Cc1csc2ccc(Br)cc12 | i | i | i | i
OCCSc1ncnc2c1oc1ccccc12 | 32 | i | i | i
CCc1c(O)nc(SCC(=O)Nc2ccccc2C)[nH]c1=O | i | i | i | i
Cc1nnc(N(C)C(=O)c2ccccn2)s1 | i | i | 53 | i
CCOC(=O)c1[nH]c(=O)[nH]c1COC(=O)c1cc2ccccc2o1 | i | i | 40 | i
Cc1c(/C=N\NC(=O)c2ccc(F)cc2)cnn1C | nt | nt | i | nt
C=CCn1c(SCc2ccccc2)nnc1-c1cccnc1 | i | i | i | i
CN(C)c1nc2n(c(=S)n1)CCS2 | i | i | i | i
O=C1C(c2ccc(F)cc2)N(C2CCCCC2)C(=O)CN1C1CCCC1 (stereo not given) | i | 128 | i | i
Nc1nnc(CCOc2ccccc2Cl)s1 | 61 | i | i | i
CC(C)(C)NC(=O)CSc1ccc(C(C)(C)C)cc1 | i | i | i | i
COc1cccc(C(=O)N(Cc2cc3cc(C)ccc3[nH]c2=O)C(C)C)c1 | i | i | i | i
CC(=Nc1cccc(O)c1)c1sc2ccccc2c1O | 53 | i | i | i
COC(=O)/C(=C/c1ccco1)NC(=O)c1ccccc1 | nt | nt | i | nt
SMILES | NFkB transloc inh | NFkB transloc pot | Measles CPE | IL1B cytotox
O=C1c2ccccc2C(=O)N1OCc1ccccc1 | i | i | i | i
CN(C(=O)c1c(Cl)nc2sccn12)C1CCCCC1 | i | i | 23 | i
Cc1ccc(C)c(N2CCN(C(=O)CC3Sc4ccccc4NC3=O)CC2)c1 (stereo not given) | i | i | i | 79
CC(C)n1c(=S)[nH]c2ccccc2c1=O | 36 | i | i | i
Cc1ccc(S(=O)(=O)CC(=O)c2ccccc2)cc1 | i | i | i | i
O=C(Nc1ccc(NC(=O)C2CC2)cn1)c1ccccc1Cl | i | i | i | 88
COc1cc(C2NC(=S)NC(O)(C(F)(F)F)C2C(=O)c2cccs2)cc(OC)c1O (stereo not given) | nt | nt | 32 | nt
Cn1c(-c2ccc(F)cc2)cnc1SCC(=O)Nc1ccccc1N1CCOCC1 | i | i | i | i
COc1ccc(C(=O)N2CCCC(c3nc(-c4ccc(OC)c(OC)c4)no3)C2)c(OC)c1 (stereo not given) | i | i | i | i
CCOC(=O)c1[nH]c(C)c(C(=O)Nc2cc(OC)ccc2OC)c1C | 30 | i | i | 80
Cc1cc(C=C(C#N)C#N)c(C)n1-c1ccccc1 | i | i | 51 | i
CN(CC(=O)Nc1nccs1)S(=O)(=O)c1ccc(F)cc1 | i | i | i | i
CCOC(=O)C1C(c2cc(OC)c(O)c(OC)c2)NC(=S)NC1(O)C(F)(F)F (stereo not given) | nt | nt | 36 | nt
CC(=O)Nc1ccc(N(C)S(C)(=O)=O)cc1 | i | i | 39 | i
COc1ccc(C(C)(C)C)cc1NC(=O)C1C2C=CC(C2)C1C(=O)O (stereo not given) | i | i | 34 | i
CCOC(=O)c1nn(-c2ccccc2F)c(C)c1C(C)=O | i | i | i | i
O=C(Nc1ccccc1)C(=O)Nc1ccccn1 | i | i | 27 | i
CCCCC(=O)Nc1ccc(C(=O)Nc2nc(CC(=O)OCC)cs2)cc1 | i | i | i | i
O=C(NC(=S)Nc1ncc(Br)cc1Br)c1cncc(Br)c1 | i | i | 40 | i
CCOC(=O)c1cnc(SCC(=O)Nc2cc(OC)cc(OC)c2)nc1N | i | 50 | i | i
